# Assay results as given in PubChem BioAssay (NCATS).
# Several values for one entry are separate records, joined by “and”; a condition that tells them apart may be missing. Equal values may be shown once. Records with an inconclusive call do not appear. A call without a number means that no potency is given here. More than one record can exist for a structure, and the calls need not agree. Activity calls are given as the source filed them. Calls come from the whole dose curve; as a rule, active = well fitted curve in the direction sought with a large enough effect; inconclusive = small, poorly fitted or top-dose-only effect, or another doubt; inactive = no such curve, though single readings can be large; an effect the other way counts as inactive or inconclusive.
# Key:
# [1] = biological target: Glutathione peroxidase 1 (Homo sapiens) (UniProt P07203); assay: Primary qHTS Assay for Inhibitors of Recombinant Selenoprotein Glutathione Peroxidase 1 (GPX1) (AID 1845191); note: nearly all actives have a fitted effect of over 65% in size; note: potency is the fitted concentration of half-maximal effect
# Procedure, shortened: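 NADPH consumption tracked by fluorescence at 340/450 nm between t=0 and t=15 min, room temperature. Final mix: 10 nM GPX1, 100 nM glutathione reductase, 1 mM GSH, 0.5 mM NADPH, 0.5 mM cumene hydroperoxide, 0.01% BSA; 30 min compound–enzyme preincubation.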
# [2] = biological target: Phospholipid hydroperoxide glutathione peroxidase GPX4 (Homo sapiens) (UniProt P36969); assay: Primary qHTS Assay for Inhibitors of Recombinant Selenoprotein Glutathione Peroxidase 4 (GPX4) (AID 1845192); note: nearly all actives have a fitted effect of over 65% in size
# Procedure, shortened: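 NADPH consumption followed by fluorescence at 340/450 nm, t=0 and after 15 min at room temperature. Reaction started with cumene hydroperoxide (0.5 mM final) after 30 min compound–GPX4 preincubation; final 200 nM GPX4, 100 nM GR, 1 mM GSH, 0.5 mM NADPH.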
# [3] = Quantitative High-Throughput drug screen in 47 multiple myeloma cell lines against the NCATS MIPE library collection: FR4_PLB cell viability assay (AID 1918924; note: nearly all actives have a fitted effect of over 35% in size; note: potency is the fitted concentration of half-maximal effect)
# Procedure, shortened: (§1)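 Approved and investigational drugs from MIPE 4.0 were added by pin tool to 500 cells per well. After 48 hours at 37C, ATP-based CellTiter-Glo luminescence indicated remaining viability.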
# [4] = Quantitative High-Throughput drug screen in 47 multiple myeloma cell lines against the NCATS MIPE library collection: Delta47_JCRB cell viability assay (AID 1918925; note: nearly all actives have a fitted effect of over 45% in size; note: potency is the fitted concentration of half-maximal effect)
# Procedure, shortened: as §1
# [5] = Quantitative High-Throughput drug screen in 47 multiple myeloma cell lines against the NCATS MIPE library collection: EJM_DSMZ cell viability assay (AID 1918926; note: nearly all actives have a fitted effect of over 30% in size; note: potency is the fitted concentration of half-maximal effect)
# Procedure, shortened: as §1
# [6] = biological target: Luciferin 4-monooxygenase (Photinus pyralis) (UniProt P08659); assay: Primary firefly luciferase (FLuc) qHTS assay for identification of artifact compounds. (AID 1845220); note: series mostly up to about 54 µM; nearly all actives have a fitted effect of over 60% in size
# Procedure, shortened: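 FLuc 10 nM; luciferin 10 uM; ATP 10 uM; Tris-acetate pH 7.6, Mg-acetate 10 mM; 15 min RT preincubation; 5 min reaction; luminescence.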
# [7] = system: Nanoluciferase (engineered Oplophorus gracilirostris luciferase); assay: Primary Nanoluciferase (NLuc) qHTS assay for identification of artifact compounds. (AID 1845222);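 note: NLuc secreted into diluted conditioned medium of S16 cells; series mostly up to about 54 µM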
# Procedure, shortened: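 NLuc from S16 cell medium (1:55) plus test compounds, 15 min, room temperature. Luminescence after Nano-Glo (1:100) addition, 5 min.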
# [8] = Primary redox qHTS assay for identification of artifact compounds. (AID 1845223)
# Procedure, shortened: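 Redox-cycling detection via DTT (250 uM final) oxidation coupled to Amplex Red (25 uM)/HRP (250 mU/mL) in HBSS. 15 min preincubation plus 30 min after DTT, room temperature. Ex/Em 525/598 nm; 4-parameter Hill fit against DMSO and 10 uM DA3003.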
# [9] = Primary fluorescence-based thiol-reactive (MSTI) qHTS assay for identification of artifact compounds. (AID 1845221);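 note: series mostly up to about 54 µM; thiol-reactive compounds lower the probe fluorescence signal; nearly all actives have a fitted effect of over 65% in size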
# Procedure, shortened: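 Curve-fitted percent inhibition (4-parameter Hill) derived from fluorescence, Ex 525/Em 598 nm, scaled with Acetyl-MSTI and MSTI; 1 h incubation at room temperature.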
# Sequence of Glutathione peroxidase 1 (Homo sapiens) (P07203 whole entry, looked up): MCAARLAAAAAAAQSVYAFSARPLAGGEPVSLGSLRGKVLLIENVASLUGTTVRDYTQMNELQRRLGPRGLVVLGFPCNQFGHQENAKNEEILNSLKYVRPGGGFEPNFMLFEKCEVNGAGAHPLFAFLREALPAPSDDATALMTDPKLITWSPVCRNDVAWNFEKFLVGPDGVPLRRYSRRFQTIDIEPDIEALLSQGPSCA
# Sequence of Phospholipid hydroperoxide glutathione peroxidase GPX4 (Homo sapiens) (P36969 whole entry, looked up): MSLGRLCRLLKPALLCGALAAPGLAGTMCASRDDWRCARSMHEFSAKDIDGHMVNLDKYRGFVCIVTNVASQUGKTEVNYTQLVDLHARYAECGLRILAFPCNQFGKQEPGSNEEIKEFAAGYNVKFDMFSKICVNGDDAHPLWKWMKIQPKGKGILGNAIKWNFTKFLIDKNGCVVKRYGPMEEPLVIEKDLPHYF
smiles,measurement,setting,value
COc1cc(NC(=O)c2ccc(-c3ccc(Cl)cc3)o2)cc(OC)c1,Potency,[1],inactive
same,Potency,[2],inactive
same,Potency,[3],inactive
same,Potency,[4],2.35 µM (active)
same,Potency,[5],inactive
CCNc1cc(NC2CCC(O)CC2)nc(Nc2ccc3c(ccn3Cc3ccccc3)c2)n1 (configuration not stated),Potency,[1],inactive
same,Potency,[2],inactive
same,Potency,[3],26.4 µM (active)
same,Potency,[4],18.7 µM (active)
same,Potency,[5],18.7 µM (active)
O=C1C(Cl)=C(NCCN2CCOCC2)C(=O)c2ncccc21,Potency,[1],9.16 µM (active)
same,Potency,[2],inactive
same,Potency,[3],6.62 µM (active)
same,Potency,[4],7.43 µM (active)
same,Potency,[5],7.43 µM (active)
CN1C[C@H]2c3ccccc3Oc3ccc(Cl)cc3[C@@H]2C1,Potency,[1],inactive
same,Potency,[2],inactive
same,Potency,[3],inactive
same,Potency,[4],inactive
same,Potency,[5],inactive
Nc1ncnc2ccccc12,Potency,[1],inactive
same,Potency,[2],inactive
same,Potency,[3],inactive
CC(C)(Cc1ccc2ccccc2c1)NC[C@@H](O)COc1cccc(Cl)c1C#N,Potency,[1],inactive
same,Potency,[2],inactive
same,Potency,[3],inactive
same,Potency,[5],inactive
CC(C)[C@H](CO)Nc1nc(Nc2ccc(C(=O)O)c(Cl)c2)c2ncn(C(C)C)c2n1,Potency,[1],inactive
same,Potency,[2],inactive
same,Potency,[6],inactive
same,Potency,[7],inactive
same,outcome,[8],inactive
same,Potency,[4],1.48 µM (active)
O=c1cc(-c2cccc3c2Sc2ccccc2S3)oc(N2CCOCC2)c1,Potency,[1],inactive
same,Potency,[2],inactive
same,Potency,[3],26.4 µM (active)
same,Potency,[4],5.26 µM (active)
CCc1ccc(OCc2ccccc2C(=O)Nc2ccc3nc(C)cc(N)c3c2)cc1,Potency,[1],inactive
same,Potency,[3],8.33 µM (active)
same,Potency,[4],1.18 µM (active)
same,Potency,[5],7.43 µM (active)
c1ccc2c(-c3cnn4cc(-c5ccc(N6CCNCC6)cc5)cnc34)ccnc2c1,Potency,[1],inactive
same,Potency,[2],inactive
same,Potency,[5],11.8 µM (active)
Cc1ccc(C(C)(O)c2nc3ccccc3s2)c(C)c1 (configuration not stated),Potency,[1],inactive
same,Potency,[2],inactive
same,Potency,[4],inactive
CC(=O)Oc1cc2c(s1)CCN(C(C(=O)C1CC1)c1ccccc1F)C2 (configuration not stated),Potency,[1],16.1 µM (active) and inactive and 20.2 µM (active)
same,Potency,[2],inactive
same,Potency,[4],3.32 µM (active)
O=C1C[C@@H](c2ccc(O)cc2)Oc2cc(O)cc(O)c21,Potency,[1],inactive
same,Potency,[3],inactive
same,Potency,[4],inactive
same,Potency,[5],inactive
COc1ccc2cc(-c3nc(-c4ccc(S(C)=O)cc4)[nH]c3-c3ccncc3)ccc2c1 (configuration not stated),Potency,[1],inactive
same,Potency,[6],inactive
same,Potency,[9],inactive
same,Potency,[7],inactive
same,outcome,[8],inactive
same,Potency,[4],16.6 µM (active)
Nc1ncnc2c1nc(Cl)n2[C@@H]1O[C@H](CO)[C@@H](O)[C@@H]1O,Potency,[1],inactive
same,Potency,[2],inactive
same,Potency,[4],23.5 µM (active)
same,Potency,[5],18.7 µM (active)
COc1cc2nc(-c3ccc(N4CCN(C)CC4)cc3)nc(NCCN3CCOCC3)c2cc1OC,Potency,[1],inactive
same,Potency,[6],inactive
same,Potency,[9],inactive
same,Potency,[7],inactive
same,Potency,[3],0.0296 µM (active)
same,Potency,[4],0.148 µM (active)
same,Potency,[5],0.0264 µM (active)
CO[C@H]1C=CO[C@@]2(C)Oc3c(C)c(O)c4c(O)c(c5c(c4c3C2=O)NC2(CCN(CC(C)C)CC2)N=5)=NC(=O)C(C)=CC=C[C@H](C)[C@H](O)[C@@H](C)[C@@H](O)[C@@H](C)[C@H](OC(C)=O)[C@H]1C,Potency,[2],inactive
same,Potency,[6],inactive
same,Potency,[7],inactive
same,outcome,[8],inactive
same,Potency,[4],inactive
CC[C@@]1(O)C[C@H](O[C@H]2C[C@H](N(C)C)[C@H](O[C@H]3C[C@H](O)[C@H](O[C@H]4CCC(=O)[C@H](C)O4)[C@H](C)O3)[C@H](C)O2)c2c(cc3c(c2O)C(=O)c2c(O)cccc2C3=O)[C@@H]1C(=O)OC,Potency,[1],inactive
same,Potency,[3],0.332 µM (active)
same,Potency,[4],0.0662 µM (active)
same,Potency,[5],0.469 µM (active)
CC(C)OC(=O)C(C)(C)Oc1ccc(C(=O)c2ccc(Cl)cc2)cc1,Potency,[1],inactive
same,Potency,[2],inactive
same,Potency,[5],10.5 µM (active)
CC(C)n1cnc2c(NCCCCCCNC(=O)OC(C)(C)C)nc(NCCO)nc21,Potency,[1],inactive
same,Potency,[2],inactive
same,Potency,[4],14.8 µM (active)
same,Potency,[5],20.9 µM (active)
